# Results taken from the antibiotic and cytotoxicity screens of Wong et al. (2023).
# In all, about 39,000 compounds went through this assay and about 3,300 (8.5%) were called active. The full list was thinned out, with actives kept by preference.
# Tested on: HepG2
# Experiment: cytotoxicity call (relative viability < 0.9)
# Details: 10 µM
row,SMILES,cytotoxicity call
1,CN(C)CC(=O)N1CC(=O)N2[C@H](CO)[C@@H](c3ccc(C#Cc4cccnc4)cc3)[C@@H]2C1,inactive
2,C[C@@H]1CN([C@@H](C)CO)S(=O)(=O)c2ccc(C#Cc3ccncc3)cc2O[C@@H]1CN(C)S(=O)(=O)c1ccc(F)cc1,active
3,CC(=O)N[C@@H]1[C@@H](Oc2ccc(C(C)=O)cc2)O[C@H](CO)[C@H](O)[C@@H]1O,inactive
4,C[C@@H]1CCCCO[C@H](CN(C)Cc2ccccc2)[C@H](C)CN([C@H](C)CO)C(=O)c2cc(NC(=O)NC3CCCCC3)ccc2O1,inactive
5,C[C@H](CO)N1C[C@H](C)[C@H](CN(C)S(=O)(=O)c2ccc(Cl)cc2)OCCCC[C@H](C)Oc2ccc(NC(=O)Nc3cccc4ccccc34)cc2C1=O,inactive
6,C[C@@H]1CCCCO[C@H](CN(C)Cc2ccc3c(c2)OCO3)[C@H](C)CN([C@@H](C)CO)C(=O)c2cc(NC(=O)Nc3ccc4c(c3)OCO4)ccc2O1,active
7,Cc1ccc(Nc2nc(-c3ccc(C)cc3)c(C)s2)cc1,inactive
8,Cn1cnc(CCNC(=O)C[C@@H]2CC[C@H]3[C@@H](COC[C@H](O)CN3C(=O)Nc3ccc(Cl)cc3)O2)c1,inactive
9,C[C@H]1CN([C@@H](C)CO)C(=O)c2cc(NS(=O)(=O)c3ccc(Cl)cc3)ccc2O[C@H]1CN(C)Cc1ccc(Oc2ccccc2)cc1,inactive
10,CC/C(=C\C(=N\O)C(N)=O)[C@@H](C)[N+](=O)[O-],inactive
11,COc1ccc(CN(C)C[C@H]2OCCCC[C@@H](C)Oc3ccc(NC(=O)Nc4ccc(F)cc4)cc3C(=O)N([C@@H](C)CO)C[C@H]2C)cc1,inactive
12,COc1ccc(NC(=O)N(C)C[C@@H]2Oc3ccc(NC(=O)CCCN(C)C)cc3C(=O)N([C@H](C)CO)C[C@@H]2C)cc1,inactive
13,C[C@@H]1O[C@@H](O[C@H]2[C@H](O[C@H]3[C@H](O)[C@@H](O[C@@H]4O[C@H](CO)[C@@H](O[C@@H]5O[C@H](CO)[C@H](O)[C@H]5O)[C@H](O)[C@H]4O)[C@H](O[C@H]4CC[C@]5(C)[C@H]6CC[C@]78OC[C@@]9(CCC(C)(C)C[C@@H]97)[C@H](O)C[C@@]8(C)[C@]6(C)CC[C@H]5C4(C)C)O[C@@H]3C(=O)O)O[C@H](CO)[C@H](O)[C@@H]2O)[C@H](O)[C@H](O)[C@H]1O,inactive
14,O=C(N/N=C/[C@H](O)[C@@H](O)[C@@H](O)[C@H](O)C(=O)O)c1ccccn1,inactive
15,C[C@@H]1CN([C@H](C)CO)C(=O)c2cccc(NC(=O)c3ccc(-c4nccs4)cc3)c2O[C@H]1CN(C)Cc1ccc(Cl)c(Cl)c1,inactive
16,C[C@@H]1CCCCO[C@@H](CN(C)C(=O)c2ccccc2)[C@H](C)CN([C@@H](C)CO)C(=O)c2cc(NC(=O)Nc3ccc(F)cc3)ccc2O1,inactive
17,COC(=O)[C@@]12CCC(C)(C)C[C@@H]1[C@@H]1C(=O)C=C3[C@]4(C)C=C(C#N)C(=O)C(C)(C)[C@H]4CC[C@]3(C)[C@@]1(C)CC2,active
18,C[C@H]1CCCCO[C@H](CN(C)C(=O)NC2CCCCC2)[C@@H](C)CN([C@@H](C)CO)C(=O)c2cc(NS(=O)(=O)c3ccccc3)ccc2O1,inactive
19,C[C@H](CO)N1C[C@H](C)[C@H](CN(C)C(=O)Nc2cccc3ccccc23)Oc2c(NC(=O)Nc3ccc(F)cc3)cccc2C1=O,inactive
20,CC1(C)CC[C@]2(C(=O)O[C@@H]3O[C@H](CO[C@@H]4O[C@H](CO)[C@@H](O)[C@H](O)[C@H]4O)[C@@H](O)[C@H](O)[C@H]3O)CC[C@]3(C)C(=CC[C@H]4[C@@]5(C)CC[C@H](O[C@@H]6OC[C@H](O)[C@H](O)[C@H]6O)C(C)(C)[C@@H]5CC[C@]43C)[C@@H]2C1,inactive

row,SMILES,cytotoxicity call
1,CO[C@@H]1CN(C)C(=O)c2ccc(NC(=O)C3CC3)cc2OC[C@H](C)N(C(=O)C2CCOCC2)C[C@H]1C,inactive
2,CCc1c(C(=O)OC)nnn1-c1nonc1N,inactive
3,COc1ccc(C(=O)c2ccccc2)c(O)c1,inactive
4,COc1ccc([Si](C)(C)[C@H]2[C@H](CC(=O)N(CCO)Cc3ccccc3)O[C@@]3(C(=O)N(Cc4ccc(N5CCOC5=O)cc4)c4ccccc43)[C@@H]2C)cc1,inactive
5,C[C@@H]1CC[C@@]2(OC1)O[C@H]1C[C@H]3[C@H]4CC=C5C[C@@H](O[C@@H]6O[C@H](CO)[C@@H](O[C@@H]7O[C@@H](C)[C@H](O)[C@@H](O)[C@H]7O[C@@H]7O[C@@H](C)[C@H](O)[C@@H](O)[C@H]7O)[C@H](O)[C@H]6O)CC[C@]5(C)[C@@H]4CC[C@]3(C)[C@H]1[C@@H]2C,active
6,O=C(C[C@H]1C[C@H]2c3cc(NC(=O)Nc4ccccc4F)ccc3O[C@H]2[C@H](CO)O1)NCc1ccc(Oc2ccccc2)cc1,inactive
7,CC(=O)N1[C@H](CNC(=O)CN2CCOCC2)[C@@H](c2ccccc2)[C@@H]1CO,inactive
8,C[C@@H]1O[C@@H](OC[C@H]2O[C@@H](Oc3cc(O)c4c(c3)O[C@@H](c3ccc(O)cc3)CC4=O)[C@H](O)[C@@H](O)[C@@H]2O)[C@H](O)[C@H](O)[C@H]1O,inactive
9,CC1CN(c2c(F)c(N)c3c(=O)c(C(=O)O)cn(C4CC4)c3c2F)CC(C)N1 (stereo not given),inactive
10,C=CCC[C@@H](Cc1ccc(F)cc1)C(=O)OC[C@@H](Cc1c[nH]c2ccccc12)NC(=O)[C@H](CC=C)CC(=O)N[C@@H](CO)Cc1ccccc1,inactive
11,CNC[C@H]1Oc2ccc(NC(=O)Cn3cnnn3)cc2CC(=O)N([C@H](C)CO)C[C@@H]1C,inactive
12,C[C@@H]1CCCCO[C@H](CN(C)Cc2ccc(C(F)(F)F)cc2)[C@@H](C)CN([C@H](C)CO)C(=O)c2cc(NC(=O)Nc3ccccc3)ccc2O1,inactive
13,CO[C@H]1CN(C)C(=O)c2cc(NS(=O)(=O)CC(F)(F)F)ccc2OC[C@@H](C)N(Cc2ccccn2)C[C@@H]1C,inactive
14,COc1cccc(NC(=O)N(C)C[C@H]2Oc3ncc(C#Cc4cccnc4)cc3C(=O)N([C@H](C)CO)C[C@H]2C)c1,inactive
15,CO[C@@]12[C@@H]3N[C@@H]3CN1C1=C(C(=O)C(N)=C(C)C1=O)[C@@H]2COC(N)=O,active
16,OC(c1ccc(-c2ccc(CN3CCN(Cc4ccncc4)CC3)cc2)c(F)c1)(C(F)(F)F)C(F)(F)F,inactive
17,CC12CC(OC1=O)C1(C)CCC3(C)C(=CCC4C5(C)CCC(O)C(C)(C)C5CCC43C)C1C2 (stereo not given),inactive
18,C[C@@H]1CN([C@@H](C)CO)C(=O)c2cccc(NS(=O)(=O)c3cn(C)cn3)c2O[C@@H]1CN(C)S(=O)(=O)c1cccs1,inactive
19,Cc1csc2sc(/C=N/Cc3cccs3)c(C)c12,active
20,C[C@H](CO)N1C[C@H](C)[C@H](CN(C)Cc2ccc(Oc3ccccc3)cc2)Oc2c(NC(=O)Nc3cccc4ccccc34)cccc2C1=O,inactive

row,SMILES,cytotoxicity call
1,C[C@@H]1CCCCO[C@@H](CN(C)S(=O)(=O)c2cccs2)[C@@H](C)CN([C@@H](C)CO)C(=O)c2cc(NC(=O)Nc3ccc(F)cc3)ccc2O1,inactive
2,Cc1ccc(S(=O)(=O)Nc2ccc3c(c2)C(=O)N([C@@H](C)CO)C[C@@H](C)[C@@H](CN(C)C(=O)Nc2ccc4c(c2)OCO4)OCCCC[C@H](C)O3)cc1,inactive
3,O=C(C[C@H]1C[C@H]2c3cc(NC(=O)NC4CCCC4)ccc3O[C@H]2[C@H](CO)O1)NCc1ccc2c(c1)OCO2,inactive
4,CC(CN(C)C)CN1c2ccccc2CCc2ccccc21.O=C(O)C=CC(=O)O (stereo not given),active
5,Cc1ccc(S(=O)(=O)N(C)C[C@@H]2Oc3ccc(NC(=O)Nc4ccc(C(F)(F)F)cc4)cc3C(=O)N([C@H](C)CO)C[C@@H]2C)cc1,active
6,O=C(C[C@@H]1CC[C@H]2[C@@H](COC[C@@H](O)CN2S(=O)(=O)c2cccc(F)c2)O1)NCc1ccncn1,inactive
7,C[C@@H]1CN([C@@H](C)CO)C(=O)c2cccc(NC(=O)CCCCCC(=O)Nc3ccccc3N)c2O[C@@H]1CN(C)Cc1ccc(-c2ccccc2)cc1,inactive
8,COc1ccc2c3c([nH]c2c1)[C@H](CO)N(C[C@]13CN(Cc2ccccc2F)C1)S(=O)(=O)c1cn(cn1)C,inactive
9,COc1ccccc1NC(=O)N(C)C[C@@H]1Oc2cc(Br)ccc2S(=O)(=O)N([C@@H](C)CO)C[C@@H]1C,inactive
10,CC(=O)O[C@H]1CC(C)(C)C[C@H]2[C@]13CO[C@@]21CC[C@H]2[C@@]4(C)CC[C@H](O[C@@H]5OC[C@H](O[C@@H]6O[C@H](CO)[C@@H](O)[C@H](O)[C@H]6O[C@@H]6OC[C@@H](O[C@@H]7O[C@H](CO)[C@@H](O)[C@H](O)[C@H]7O)[C@H](O)[C@H]6O)[C@H](O)[C@H]5O[C@@H]5O[C@H](CO)[C@@H](O)[C@H](O)[C@H]5O)[C@@](C)(CO)[C@@H]4CC[C@@]2(C)[C@]1(C)C[C@H]3O,active
11,CC(C)NC(=O)N(C)C[C@H]1Oc2ccc(NS(=O)(=O)c3ccccc3)cc2C(=O)N([C@@H](C)CO)C[C@@H]1C,inactive
12,Cc1noc(C)c1NC(=O)N(C)C[C@H]1OCCCC[C@@H](C)Oc2ccc(NC(=O)Cc3ccccc3)cc2C(=O)N([C@@H](C)CO)C[C@@H]1C,inactive
13,CC(C)NC(=O)Nc1cccc2c1O[C@@H](CN(C)Cc1ccc(Oc3ccccc3)cc1)[C@H](C)CN([C@H](C)CO)C2=O,inactive
14,C=CCNC1=C2C[C@@H](C)C[C@H](OC)[C@H](O)[C@@H](C)/C=C(\C)[C@H](OC(N)=O)[C@@H](OC)/C=C\C=C(/C)C(=O)NC(=CC1=O)C2=O,active
15,C[C@@H]1CN([C@H](C)CO)C(=O)Cc2cc(NC(=O)CCCCCC(=O)Nc3ccccc3N)ccc2O[C@H]1CN(C)Cc1ccccc1,inactive
16,C[C@@H]1CCCCO[C@@H](CN(C)CC2CCCCC2)[C@@H](C)CN([C@@H](C)CO)C(=O)c2cc(N(C)C)ccc2O1,inactive
17,Cc1noc(C)c1NC(=O)N(C)C[C@H]1OCCCC[C@@H](C)Oc2ccc(NC(=O)Nc3ccc(C(F)(F)F)cc3)cc2C(=O)N([C@H](C)CO)C[C@@H]1C,inactive
18,Fc1ccc(-c2nc3c4ccccc4c4ccccc4c3[nH]2)cc1,active
19,CO[C@H]1O[C@H](COC(=O)NCCCCCC(=O)NO)[C@@H](OC(=O)c2ccccc2)[C@H](OC(=O)Nc2ccccc2-c2ccccc2)[C@@H]1OC(=O)Nc1ccccc1-c1ccccc1,active
20,COC1C(O)CC(=O)OC(C)CC=CC=CC(O)C(C)CC(CC=O)C1OC1OC(C)C(OC2CC(C)(O)C(OC(=O)CC(C)C)C(C)O2)C(N(C)C)C1O (stereo not given) [KITASAMYCINS [A1 shown] ],inactive
